Measured values as given in PubChem BioAssay AID686979 (National Center for Advancing Translational Sciences (NCATS), 2013).
Values joined by “and” are separate entries in the source; they are usually repeats but may differ in a detail not shown here. Identical values can stand only once. The whole screen tested about 420,000 compounds, of which about 50,000 (12%) were called active. Another 26% or so got no clear call; they are omitted. Calls follow the shape of the dose curve; as a rule, active = well fitted inhibition curve with a large enough effect; inconclusive = small, poorly fitted or top-dose-only effect; inactive = flat fitted curve, though single readings scatter. The list comes from a sample in which actives are over-represented; it also holds similar structures and randomly drawn compounds. Entries that show only a call come without a potency.

Assay: qHTS for Inhibitors of human tyrosyl-DNA phosphodiesterase 1 (TDP1): qHTS in cells in presence of CPT; also: nearly all actives have a fitted effect of over 55% in size
Settings: chicken DT40 Tdp1-/-;hTDP1 cells + 20 nM CPT, ATP luminescence, 48 h; series mostly up to 46.2 µM
Summary of the method: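 Chicken DT40 Tdp1-/- cells complemented with human TDP1, 400 cells/well, exposed to compounds plus 20 nM camptothecin for at least 48 h at 37 C; viability read as ATP content by CellTiter-Glo luminescence.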
Potency is read from the fitted curve at half-maximal effect.

| SMILES | Potency |
| --- | --- |
| O=C(NCC(=O)N1CCN(c2ncc(C(F)(F)F)cc2Cl)CC1)c1ccc(Br)o1 | 16.4 µM (active) |
| Cc1ccc(NC(=O)c2csc3c2CCCC3)cc1 | inactive |
| C=CCNC(=O)c1cc(-c2ccccc2O)on1 | inactive |
| C/[N+]([O-])=C\c1ccc([N+](=O)[O-])o1 | 25.9 µM (active) |
| Cc1ccc(S(=O)(=O)N(C)c2ccc(OCC(=O)OCc3ccc(C#N)cc3)cc2)cc1 | inactive |
| O=C1[C@H]2[C@@H](c3ccc(C(F)(F)F)cc3)N[C@]3(CCCN(Cc4ccc(Cl)cc4)C3=O)[C@H]2C(=O)N1Cc1ccccc1 | 16.4 µM (active) |
| NS(=O)(=O)c1ccc(CCNC(=O)c2ccc([N+](=O)[O-])cc2[N+](=O)[O-])cc1 | inactive |
| O=[N+]([O-])c1ccccc1S(=O)(=O)Nc1cccc2cccnc12 | 794 nM (active) and 3.26 µM (active) |
| CC(=O)c1ccc(NS(=O)(=O)c2ccc(-c3cc(C)no3)s2)cc1 | inactive |
| Cc1c(C(=O)NNC(=O)c2ccncc2)oc2ccccc12 | inactive |
| Cc1cc(C)cc(NC(=O)C2CCCN(S(=O)(=O)c3ccc4[nH]c(=O)ccc4c3)C2)c1 (configuration not stated) | inactive |
| CCN(CC)C(=O)CS(=O)CC(=O)Nc1cc(OCCOC)c(Cl)cc1Cl (configuration not stated) | inactive |
| COc1ccc2nc(SCc3ccccc3)nc(C)c2c1 | inactive |
| O=C(c1ccc(Cl)cc1)N1N=C(c2ccccn2)CC1(O)C(F)(F)F (configuration not stated) | 25.9 µM (active) |
| Cc1cc(OCC(=O)NCC(O)c2ccccc2)c2c(C)c(C)c(=O)oc2c1 (configuration not stated) | inactive |
| CCOC(=O)c1ccc(-n2c(C)nc3c(cnn3-c3ccccc3C)c2=O)cc1 | inactive |
| COc1cc(/C=C/C(=O)OCC(=O)NC2CC2)cc(OC)c1OC | inactive |
| O=C(COc1coc(CN2CCN(c3ccccc3)CC2)cc1=O)N1CCc2ccccc21 | inactive |
| CN1CCN(c2nc3c(c(=O)[nH]c(=O)n3C)n2Cc2cccc3ccccc23)CC1 | inactive |
| CC(C)(C)c1ccc(NC(=O)COC(=O)CCc2nc3ccccc3c(=O)[nH]2)cc1 | inactive |
| Cc1ccc(Cn2c(CCCNC(=O)C3CCCCC3)nc3ccccc32)cc1 | 16.4 µM (active) |

| SMILES | Potency |
| --- | --- |
| NC(CSC1(c2ccccc2)c2ccccc2-c2ccccc21)C(=O)O (configuration not stated) | inactive |
| COc1ccccc1N1CCN(/N=C/c2ccc(O)cc2O)CC1 | inactive |
| O=C1NC(Nc2nc3ccccc3s2)(C(F)(F)F)C(=O)N1C1CCCCC1 (configuration not stated) | 25.9 µM (active) |
| CC(C)CC(=O)NC(=S)Nc1cc(C(=O)O)ccc1Cl | inactive |
| CCCC1(C(=O)OC)NC(c2ccco2)C2C(=O)N(C)C(=O)C21 (configuration not stated) | inactive |
| CC1(C)Cc2c(cnn2-c2cccc(F)c2)C(NC(=O)c2cc[n+]([O-])cc2)C1 (configuration not stated) | inactive |
| COc1cc(OC)c(NS(=O)(=O)c2cn(C)cn2)cc1Cl | inactive |
| CC(C)CCOc1ccc(C(=O)Nc2cc(S(=O)(=O)N3CCOCC3)ccc2N2CCOCC2)cc1 | 9.2 µM (active) |
| COc1ccc(CNC(=O)C(=O)N2CCC3(CC2)OCCN3S(=O)(=O)c2ccc(C)cc2)cc1 | inactive |
| CCc1ccc(NC(=O)Cn2nc(C)c([N+](=O)[O-])c2C)cc1 | inactive |
| O=C(NCc1ccc2c(c1)OCO2)c1sccc1Br | inactive |
| CCCC/C(C)=N/NC(=O)NC1CCCCC1 | inactive |
| COc1ccccc1-n1ccnc1SCC(=O)NC(C)(C)C | inactive |
| NC(=O)C1(Nc2ccc(-c3ccccc3)cc2)CCCC1 | inactive |
| CC(OC(=O)CN1C(=O)C2CCCCC2C1=O)C(=O)Nc1ncc(Cl)cc1Cl (configuration not stated) | inactive |
| O=C(COC(=O)COc1ccccc1F)Nc1cccc(S(=O)(=O)N2CCCCC2)c1 | inactive |
| COc1ccc2oc(C(=O)NCc3ccco3)c(C)c2c1 | inactive |
| COc1ccc(NC(=O)N2CCCC2C(=O)NCc2ccccc2Cl)cc1 (configuration not stated) | inactive |
| O=C(OCCN1C(=O)c2ccccc2C1=O)Oc1ccccc1 | inactive |
| O=C(CSc1ccccc1)Nc1cc(Cl)ccc1Oc1ccccc1 | inactive |
| Cc1ccc(CSCC(=O)N(C)CC(=O)Nc2ccc(C)cc2)cc1 | inactive |

| SMILES | Potency |
| --- | --- |
| Cc1nnc(NCCO)c2ccccc12 | inactive |
| COc1ccc(C(CNCC(=O)Nc2ccccc2F)N(C)C)cc1 (configuration not stated) | inactive |
| CC1(C)C(c2cccs2)=[N+]([O-])C2(CCCCC2=O)N1O (configuration not stated) | inactive |
| CCOC(=O)N1CCN(C(=O)CSc2nc(C)nc3c2c(=O)n(C)c(=O)n3C)CC1 | inactive |
| CCCNC(=O)c1cnc(-c2ccccc2)nc1-c1ccccc1 | inactive |
| CCCCOc1ccc(-c2nnc(-c3ccco3)o2)cc1 | inactive |
| O=C(O)C(O)[C@@](O)(Cc1ccc(O)cc1)C(=O)O (some centres not stated) | inactive |
| O=C(COc1ccccc1Cl)N1CCCCCCC1 | inactive |
| COc1ccc(/C=N/Nc2ccccc2C(=O)O)cc1 | inactive |
| CN=C1SC(CC(=O)Nc2ccc(C(=O)O)cc2)C(=O)N1C (configuration not stated) | inactive |
| Cc1c(CN2CCCC(C(=O)c3cccc(Cl)c3)C2)c(=O)n(-c2ccccc2)n1C (configuration not stated) | inactive |
| COc1ccc(CNC(=O)COC(=O)CCS(=O)(=O)c2ccc(C)cc2)cc1OC | inactive |
| CCCCN(C(=O)CSCC(=O)Nc1ccc(OC)cc1)c1c(N)n(CCC)c(=O)[nH]c1=O | inactive |
| O=S(=O)(Nc1ccc(-c2ccc(N3CCOCC3)nn2)cc1)c1cc(Cl)ccc1Cl | inactive |
| CCc1nn(CC(=O)N2CCN(c3cc(C)ccc3C)CC2)c(=O)c2cc3occc3n12 | inactive |
| CCn1c(SCC(=O)N(C)C2CCS(=O)(=O)C2)nnc1-c1cccs1 (configuration not stated) | inactive |
| Cc1ccn2c(=O)c(C(=O)NCCC3=CCCCC3)c(O)nc2c1 | 23.1 µM (active) |
| NC(N)=N/N=C/c1ccc(OCc2ccc(Cl)cc2Cl)cc1 | 25.9 µM (active) |
| O=C(Nc1cccc(F)c1)c1coc(=O)c(Br)c1 | 1.3 µM (active) |
| COc1ccc(-c2c3c(=O)n(C)c(=O)n(C)c3cn2NC(C)=O)cc1 | inactive |
